# Experimental data from the supplement of paper PMC10515830.
# Where a name gives a salt, the structure may show the parent alone.
# Columns and labels:
# Conditions in all cases: 10 µM; exposure time 6 h
# [1] = tested on: Danio rerio larvae (5 dpf); assay: difference in excitability vs DMSO (percentage points); higher = more excitable than DMSO
# How it was run: (§1)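 Wild-type 5 dpf zebrafish larvae in 96-well plates were given 100 µL egg water containing library compound at 10 µM final for 6 h. After 3 h of exposure, plates at 28.5 ℃ were photographed every 6 s during a 3-h programme of moving lines and 100 ms, 400Hz tones. Z-LaP Tracker (a DeepLabCut model) quantified each behaviour, averaged over 48 larvae per compound. Values are the compound mean minus the DMSO-vehicle control, in percentage points.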
# [2] = tested on: Danio rerio larvae (5 dpf); assay: difference in startle response vs DMSO (percentage points); higher = stronger startle than DMSO
# How it was run: as §1
# [3] = tested on: Danio rerio larvae (5 dpf); assay: difference in activity during first hour vs DMSO (percentage points); higher = more activity than DMSO
# How it was run: as §1
# [4] = tested on: Danio rerio larvae (5 dpf); assay: difference in habituation to acoustic stimuli vs DMSO (percentage points); higher = more habituation than DMSO
# How it was run: as §1
# [5] = tested on: Danio rerio larvae (5 dpf); assay: difference in combined optomotor response to red, green and blue moving lines vs DMSO (percentage points); higher = stronger optomotor response than DMSO
# How it was run: as §1
Compound,difference in excitability [1],difference in startle response [2],difference in activity during first hour [3],difference in habituation to acoustic stimuli [4],difference [5]
CNC(=O)c1cnn(-c2nc(N)c3ncn([C@@H]4O[C@H](CO)[C@@H](O)[C@H]4O)c3n2)c1 [Regadenoson],-3.36,0.153,6.41,-0.999,3.31
CC[C@H](C)C(=O)O[C@H]1C[C@@H](C)C=C2C=C[C@H](C)[C@H](CC[C@@H]3C[C@@H](O)CC(=O)O3)[C@H]21 [Lovastatin],9.79,2.77,7.75,-0.0098,1.09
CN(C)CCC=C1c2ccccc2C=Cc2ccccc21 [Cyclobenzaprine (hydrochloride)],17.5,-6.94,6.26,-8.81,14.9
CC(=O)O[C@@]12CO[C@@H]1C[C@H](O)[C@@]1(C)C(=O)[C@H](O)C3=C(C)[C@@H](OC(=O)[C@H](O)[C@@H](NC(=O)OC(C)(C)C)c4ccccc4)C[C@@](O)([C@@H](OC(=O)c4ccccc4)[C@H]21)C3(C)C [Docetaxel (hydrate)],4.98,-2.23,-2.75,-0.117,-1.11
CC(C)(C)NCC(O)c1ccc(O)c(CO)c1 (stereo not given) [Salbutamol (hydrochloride)],7.67,-7.77,15.5,-0.991,4.05
N=C(N)N/N=C/c1c(Cl)cccc1Cl [Guanabenz (hydrochloride)],1.72,17.3,-12.1,5.15,8.58
C[C@H]1O[C@H](O[C@H]2[C@H](O)[C@@H](O)[C@@H](O[C@H]3[C@H](O)[C@@H](O)C(O)O[C@@H]3CO)O[C@@H]2CO)[C@H](O)[C@@H](O)[C@@H]1N[C@H]1C=C(CO)[C@@H](O)[C@H](O)[C@H]1O (stereo not given in full) [Acarbose],11,-8.81,-0.68,-4.5,4.03
CC(C)N1CCN(c2ccc(OCC3COC(Cn4cncn4)(c4ccc(Cl)cc4Cl)O3)cc2)CC1 (stereo not given) [Terconazole],18,-1.46,2.36,-6.11,0.243
CN1CCN2c3ncccc3Cc3ccccc3C2C1 (stereo not given) [Mirtazapine],-3.43,3.21,17.5,-1.46,-7.5
C[N+](C)(C)CC=O [Betaine Aldehyde (chloride)],7.5,1.56,10.1,-0.929,4.79
COC(=O)C1=C(C)NC(C)=C(C(=O)OC)C1c1ccccc1[N+](=O)[O-] [Nifedipine],8.58,-1.47,-4.95,0.749,12.1
CC(C)(C)NC[C@H](O)COc1cccc2c1CCCC2=O [Levobunolol (hydrochloride)],5.55,1.6,12.7,-1.95,5.62
CC1OC2(CS1)CN1CCC2CC1 (stereo not given) [Cevimeline (hydrochloride)],-6.36,-3.25,16.4,-3.9,-1.46
O=C(NC[C@H]1CN(c2ccc(N3CCOCC3=O)cc2)C(=O)O1)c1ccc(Cl)s1 [Rivaroxaban],-1.52,-3.86,-2.47,-4.56,1.67
COc1cccc2c1C(=O)c1c(O)c3c(c(O)c1C2=O)C[C@@](O)(C(=O)CO)C[C@@H]3O[C@H]1C[C@H](N)[C@@H](O)[C@H](C)O1 [Epirubicin (hydrochloride)],9.14,0.312,-7.5,5.65,1.76
CN(C)CCCN1c2ccccc2CCc2ccccc21 [Imipramine (hydrochloride)],14.5,-8.78,-16.4,-11.2,-6.91
N=C(NCCCCCCNC(=N)NC(=N)Nc1ccc(Cl)cc1)NC(=N)Nc1ccc(Cl)cc1 [Chlorhexidine (hydrochloride)],11.8,-11,-19.9,-10.2,-17.6
Cc1ccc(=O)n(-c2ccccc2)c1 [Pirfenidone],-2.03,3.37,0.0618,2.62,8.23
Clc1ccc2c(c1)CCc1cccnc1C2=C1CCNCC1 [Desloratadine],10.4,3.48,2.87,-2.42,1.86
CO[C@H]1/C=C/O[C@@]2(C)Oc3c(C)c(O)c4c(O)c(c(/C=N/N5CCN(C)CC5)c(O)c4c3C2=O)NC(=O)/C(C)=C\C=C\[C@H](C)[C@H](O)[C@@H](C)[C@@H](O)[C@@H](C)[C@H](OC(C)=O)[C@@H]1C [Rifampicin],2.43,2.9,8.79,-1.68,-3.29
CC(=O)Oc1ccccc1C(=O)O [Aspirin],-1,2.44,2.02,1.42,2.52
N#Cc1ccc(C(c2ccc(C#N)cc2)n2cncn2)cc1 [Letrozole],4.92,-5.86,-6.93,-3.28,0.376
CC1(C)O[C@@H]2C[C@H]3[C@@H]4CCC5=CC(=O)CC[C@]5(C)[C@@]4(F)[C@@H](O)C[C@]3(C)[C@]2(C(=O)CCl)O1 [Halcinonide],-1.92,2.79,7.26,9.28,6.48
CCC(=O)O[C@]1(C(=O)SCF)[C@H](C)C[C@H]2[C@@H]3C[C@H](F)C4=CC(=O)C=C[C@]4(C)[C@@]3(F)[C@@H](O)C[C@@]21C [Fluticasone Propionate],-4.47,-3.21,11.5,1.17,14.7
